This is a sample that favours compounds with a hit; in the whole collection about 2.7% have one here.
Pf gamet viab – inhibitors of late stage P. falciparum gametocyte viability. P. falciparum stage V gametocytes, ATP luminescence, 24 h. inhibition, % at 10.9 µM. actives 0.065% (n = 150,000);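 active = inhibition above the mean plus 3 SD of compounds within the control limits, set per campaign, cut at about 38% in these data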;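 also: 0% = DMSO wells and 100% = medium only without gametocytes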
Mcl1 Noxa PPI – Mcl-1/Noxa interaction inhibition. TR-FRET Mcl-1/Noxa peptide binding, 2 h. actives 1.5% (n = 220,000). inhibition, % at 21.7 µM. AID 1022;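 active = compounds that cut the protein-peptide binding signal by more than 50% relative to plate controls in a single-dose test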;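 also: His-tagged Mcl-1 with rhodamine Noxa BH3 peptide and terbium anti-His antibody; 0% = Mcl-1 plus Noxa peptide wells and 100% = peptide-only wells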
Target sequence (Q07820 whole entry, looked up): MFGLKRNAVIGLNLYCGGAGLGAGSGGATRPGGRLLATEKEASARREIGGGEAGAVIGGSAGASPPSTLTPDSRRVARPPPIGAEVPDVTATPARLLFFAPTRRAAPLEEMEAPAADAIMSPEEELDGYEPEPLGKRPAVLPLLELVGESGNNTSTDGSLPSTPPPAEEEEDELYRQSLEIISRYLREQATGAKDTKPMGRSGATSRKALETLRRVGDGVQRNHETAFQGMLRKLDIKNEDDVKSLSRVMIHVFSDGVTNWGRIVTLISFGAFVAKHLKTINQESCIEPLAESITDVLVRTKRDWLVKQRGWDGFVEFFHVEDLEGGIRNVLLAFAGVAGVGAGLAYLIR
eIF4E 4G PPI – blocks eIF4E binding to eIF4G | TR-FRET eIF4E-eIF4GI(517-606) binding, 2 h | P63073+Q04637 | inhibition, % at 21.7 µM | actives 0.37% (n = 220,000) | AID 782;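 active = inhibition above about 30%, limit read from the data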;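 also: 0% = full FRET control wells and 100% = background wells lacking eIF4GI fragment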
Bim-Mcl-1 – inhibitors of Bim-Mcl-1 interaction, human. actives 0.1% (n = 190,000). AID 1009. Q07820. Bead-based flow cytometry, Bim peptide-Mcl-1 binding. inhibition, % at 10 µM; in the data active = inhibition above about 40%;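 also: 0% = no compound tracer wells and 100% = peptide blocker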
Mcl1 Bid PPI – Mcl-1/Bid interaction inhibition. inhibition, % at 21.7 µM. TR-FRET Mcl-1/Bid-Dy647 peptide binding, 1536-well. actives 0.97% (n = 220,000). Q07820;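 active = compounds that cut the binding signal by more than half at the single screening dose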;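 also: His-tagged Mcl-1 with europium anti-His antibody binding Bid BH3 peptide; 0% = Mcl-1 plus peptide wells and 100% = peptide-only wells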
14-3-3 Bad inh – disrupts binding of bovine 14-3-3 zeta to phospho-Bad peptide. P63103. TR-FRET 14-3-3zeta/Dy647-pBad peptide displacement, 1 h. inhibition, % at 21.7 µM. actives 0.71% (n = 220,000);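 active = inhibition above about 70%, limit read from the data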;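 also: 0% = full 14-3-3 plus peptide FRET controls and 100% = background without 14-3-3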
Target sequence (P63103 whole entry, looked up): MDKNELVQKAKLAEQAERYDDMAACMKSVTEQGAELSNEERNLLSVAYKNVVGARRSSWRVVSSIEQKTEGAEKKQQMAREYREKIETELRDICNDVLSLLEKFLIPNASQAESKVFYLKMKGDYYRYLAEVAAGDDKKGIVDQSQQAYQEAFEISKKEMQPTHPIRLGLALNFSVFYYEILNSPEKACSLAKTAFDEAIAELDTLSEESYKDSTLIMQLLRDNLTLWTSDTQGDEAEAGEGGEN
* hit, by the source's call; / = not tested or not shown; [ ] = remark or other dose.

SMILES | Pf gamet viab | Mcl1 Noxa PPI | eIF4E 4G PPI | Bim-Mcl-1 | Mcl1 Bid PPI | 14-3-3 Bad inh
COc1cccc(C(=O)N2CCN(C3CCN(Cc4ccccc4)CC3)CC2)c1 | / | 33 | 6 | 3 | 15 | 57
Cc1cccc(-n2[nH]c3c4c(ccc3c2=O)C(=O)c2ccccc2C4=O)c1 | / | 55* | 4 | -5 | -9 | -1
C/C(=C\c1ccccc1)CN1CCN(c2ccccc2)CC1 | / | 5 | 1 | -3 | 3 | 12
Cc1ccc(C)c2nc(SCC(=O)N3CCCc4ccccc43)c(C#N)cc12 | -11 | -30 | 6 | -5 | -12 | -8
O=C1c2cccnc2C(Nc2ccccc2)N1Cc1ccco1 (configuration not stated) | / | 60* | -1 | -3 | 60* | 33
CNC(=O)c1c(NC(=O)c2cc(-c3cc(C)c(C)cc3O)n[nH]2)sc2c1CCCC2 | / | 60* | 7 | / | 9 | 29
COC(=O)c1sccc1NC(=O)c1cc(C)on1 | / | 1 | 8 | 0 | 63* | 2
COc1ccc2cc(S(=O)(=O)n3cnc(C)c3)ccc2c1 | -19 | 16 | 2 | 2 | -4 | -1
CC1=N/C(=C\c2ccc([N+](=O)[O-])cc2)C(=O)N1c1ccc(Br)c(C)c1 | / | 14 | 2 | -6 | 10 | 10
CC(=O)OC[C@H]1O[C@@H](n2ncc(=O)[nH]c2=O)[C@H](OC(C)=O)[C@@H]1OC(C)=O | / | 10 | 0 | 0 | 0 | 71*
Cc1nnc2n1NC(c1ccc(Cl)cc1)C(C(=O)N(C)C1CCCCC1)S2 (configuration not stated) | / | 7 | -1 | 4 | 0 | 127*[fluorescence artefact?]
CCN1CCCC1CNCC(O)COc1ccc(C(C)(C)C)cc1C (configuration not stated) | -21 | 9 | 1 | -2 | 21 | 55
Cc1cc(C(=O)N/N=C/c2ccc([N+](=O)[O-])o2)c(C)o1 | 16 | 15 | 11 | / | -20 | 1
O=C(Nc1ccc2oc(-c3cccnc3)nc2c1)c1ccc(Br)o1 | / | 23 | -47 | 0 | 52* | 67
CCOC(=O)c1sc(NC(=O)CN2CCN(c3ccccc3)CC2)nc1C | 9 | / | / | / | / | /
COc1ccc(C2Nc3ccccc3C(=O)N2NS(=O)(=O)c2ccccc2)cc1 (configuration not stated) | -19 | 2 | 2 | -3 | -18 | -4
O=C(Nc1ccc2oc(-c3cccnc3)nc2c1)c1ccc([N+](=O)[O-])o1 | -4 | 67* | 10 | 0 | 61* | 65
Nc1nc(-c2ccc(Cl)cc2)nc(-c2ccc(Cl)cc2)n1 | -18 | -17 | 0 | / | -29 | 5
CCOc1ccc(OCC)c(S(=O)(=O)N2CCC(C)CC2)c1 | / | -8 | 7 | 0 | -4 | 0
CC1(c2ccc(Cl)cc2Cl)OCC(Cn2ccnc2)O1 (configuration not stated) | 6 | 23 | -1 | 1 | 80* | 41
C=CCSc1nc2c(cc1C#N)CCC2 | 8 | 27 | -5 | 0 | 18 | 90*[fluorescence artefact?]
COc1ccc(C(=O)n2nc(C)c(Br)c2C)cc1 | -4 | 85* | -4 | -4 | 16 | 13
Cc1ccc(CN(c2ccc(C(=O)NCc3ccccn3)cc2)S(C)(=O)=O)cc1 | 8 | -14 | -2 | 0 | -12 | -10
O=C(O)c1cc(-c2ccc(/C=C3\NC(=O)N(c4ccccc4)C3=O)o2)ccc1Cl | -15 | 73* | 1 | / | -14 | 8
CCN1CCN(Cc2cccc(Oc3ccc(Cl)cc3)c2)CC1 | 0 | 11 | 2 | -2 | 13 | 69
SMILES | Pf gamet viab | Mcl1 Noxa PPI | eIF4E 4G PPI | Bim-Mcl-1 | Mcl1 Bid PPI | 14-3-3 Bad inh
COc1ccc(NC(=O)CN2C(=O)/C(=C3\SC(=S)N(C4CCS(=O)(=O)C4)C3=O)c3ccccc32)cc1 (configuration not stated) | 0 | 89* | 7 | / | 91* | 60
O=C(CN1C(=O)NC(c2ccccc2)(c2ccccc2)C1=O)Nc1ccc2[nH]c(=O)[nH]c2c1 | 1 | 64* | 3 | / | -33 | 1
CCCCCCCCS(=O)c1sc2nc(C)cc(C)c2c1N (configuration not stated) | / | -16 | 5 | -4 | -41 | -2
CN(C)CC(C)(C)CNC(=O)C1CCN(Cc2ccccc2O)CC1 | / | 20 | -20 | 0 | 58* | 43
CN(C)S(=O)(=O)c1ccc(C(=O)NCCN2C(=O)S/C(=C\c3cccnc3)C2=O)cc1 | -9 | 15 | -2 | 0 | -14 | -16
C=C(C(=O)c1ccccc1)C(C(=C)C(=O)c1ccccc1)c1ccc(OC)cc1 | 13 | 7 | 2 | / | 69* | 9
O=C(OCc1nnc(-c2ccccc2)o1)c1ccc(Cl)cc1 | 10 | -9 | -2 | 0 | -18 | -7
COc1ccccc1C(=O)NNC(=S)NC(=O)c1sc2ccccc2c1Cl | 4 | 33 | 4 | -10 | 20 | -4
CC1(C)NC(=O)N(CC(=O)Nc2nc(-c3ccc(F)cc3)cs2)C1=O | / | 3 | -4 | -1 | -19 | 1
Cc1nnc(SCC(=O)N2N=C(c3ccc(Cl)cc3)CC2c2ccco2)[nH]c1=O (configuration not stated) | 0 | 53* | 3 | 4 | -64 | -11
N#Cc1ccc(-c2cccs2)nc1SCc1cccnc1 | 11 | 0 | -6 | / | -2 | -5
Cn1c2ccccc2c2cnn(CC(=O)Nc3ccccc3Br)c(=O)c21 | 8 | -83 | 7 | / | 49 | 74*
O=C(O)C1CCC(=O)N(C2CCCCC2)C1c1ccccc1 (configuration not stated) | / | 23 | 0 | 0 | -4 | 10
Cn1cc(CCC(=O)N2CCCC(CCC(=O)NCc3ccc(F)c(F)c3)C2)cn1 (configuration not stated) | 2 | 10 | -1 | -1 | -37 | 1
c1ccc(-c2nnc3sc(-c4ccncc4)nn23)cc1 | 52* | / | -9 | 2 | -14 | 12
O=C(CSc1n[nH]c(=O)[nH]c1=O)Nc1cccc(S(=O)(=O)N2CCOCC2)c1 | / | -1 | -2 | 1 | -40 | -11
O=C(Nc1ccc(OC(F)(F)F)cc1)c1ccc2ccccc2n1 | -3 | 1 | -1 | 0 | -2 | -14
C=CCC1(N(C(C)=O)c2ccccc2C)CCCCC1 | -27 | -5 | 3 | 1 | 2 | -13
COc1ccccc1Nc1nc(N)nc(CSC(=S)N2CCCCC2)n1 | 13 | 8 | -6 | / | -86 | -3
O=C(COc1ccccc1)N/N=C/c1ccc([N+](=O)[O-])o1 | 17 | 4 | 3 | -3 | -22 | 10
O=C(CN1CCN(C2CCCCC2)CC1)NCCC1=CCCCC1 | -36 | 33 | -4 | 3 | 51* | 57
COc1ccc(C)cc1-n1nnnc1SCC(=O)NC(=O)NCc1ccco1 | 5 | 62* | 7 | -2 | 42 | 3
CC(=O)c1csc(Nc2ccccc2Cl)n1 | 17 | -14 | 0 | / | -3 | 90*
